Assay results: the supplement of paper PMC7156485
Where a name gives a salt, the structure may show the parent alone. ± gives the standard deviation of the averaged measurements.

System: HCC1569
Experiment: cell number relative to DMSO (% of DMSO); higher = more cells (less growth inhibition / toxicity)
Conditions: concentration: 10 µM; 24 h
Procedure, shortened: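 For HCC1569 and TDF cells, compounds at 10 µM were applied for 24 h at 37 °C in triplicate in 384-well plates. Cells were fixed in 3.7% formaldehyde, stained for H1.0 and with DAPI, and imaged at ×10 over six fields per well. The endpoint, H1.0 nuclear intensity or cell number, is shown as percent of the plate control using the median of replicates. Positional effects were smoothed for HCC1569 only.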
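Further: TDF denotes transformed human dermal fibroblasts of mesenchymal origin.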

Compound | cell number
NC(=O)c1ccc2nc(-c3ccc(Oc4ccc(Cl)cc4)cc3)[nH]c2c1 [Chk2 Inhibitor II] | 97.4
CC1(C)CCC(C)(C)c2cc(C3(c4ccc(C(=O)O)cc4)OCCO3)ccc21 | 100
COc1cc2ncnc(Nc3ccc(O)c(Br)c3)c2cc1OC [JAK3 Inhibitor II] | 88.7
COc1ccc(C(=O)/C(Cc2cc(OC)c(OC)c(OC)c2)=C(\C(=O)[O-])c2ccc3c(c2)OCO3)cc1.[Na+] | 97.7
CC(C)(C)NCC(O)COc1nsnc1N1CCOCC1 (stereo not drawn) [S(-)-Timolol maleate] | 97.5
C=C1C(=O)C23C(O)C1CCC2C12COC3(O)C(O)C1C(C)(C)CCC2O (stereo not given) [Rubescensin A] | 90.8
CCCN1CCCC[C@H]1C(=O)Nc1c(C)cccc1C.Cl.O | 99.7
S=C(Nc1ccccc1)Nc1nccs1 [1-Phenyl-3-(2-thiazolyl)-2-thiourea] | 95.5
NC(=NCc1ccccc1)NC(=O)c1nc(Cl)c(N)nc1N [Benzamil] | 99.9
CCCCCC=CCC1OC1CC=CCC=CCCCC(=O)O (stereo not given) [11,12-Epoxyeicosatrienoic acid] | 104
COc1ccc(-c2cc(=O)c3c(O)cc(O)cc3o2)cc1O [Diosmetine] | 93.5
CCCS(=O)(=O)Nc1ccc(F)c(C(=O)c2c[nH]c3ncc(Cl)cc23)c1F | 96.8
C[C@H](CCC(=O)O)[C@H]1CC[C@H]2[C@@H]3C[C@H](O)[C@@H]4C[C@H](O)CC[C@]4(C)[C@H]3CC[C@]12C [(3alpha,5beta,6alpha)-3,6-dihydroxycholan-24-oic acid] | 101
Cc1ccc(OCCSc2ncccn2)c(Br)c1 [2-{[2-(2-bromo-4-methylphenoxy)ethyl]sulfanyl}pyrimidine] | 100
O=C1NC(=O)C(c2cn(CCCO)c3ncccc23)=C1c1cnccn1 [GSK-3b Inhibitor XI] | 106
CC(C)c1ccc2oc3nc(N)c(C(=O)O)cc3c(=O)c2c1 | 104
Cc1cncc2cccc(S(=O)(=O)N3CCCN(C(=O)CN)CC3C)c12.Cl.Cl.O (stereo not given) [Rho Kinase Inhibitor IV] | 78.3
CC(NC(=O)C(C#N)=Cc1ccc(O)c(O)c1)c1ccccc1 (stereo not given) [Tyrphostin AG 835] | 87.3
COc1ccc(/C=C\c2cc(OC)c(OC)c(OC)c2)cc1O [2-methoxy-5-[(Z)-2-(3,4,5-trimethoxyphenyl)ethenyl]phenol] | 61.6
C=CC(C)(O)CCC1C(=C)CCC2C(C)(C)CCCC12C (stereo not given) [Manool] | 104

Compound | cell number
CCCCCCCCCCCCCCC(F)C(=O)O (stereo not given) [2-Fluoropalmitic acid] | 105
CC(=O)OCC[N+](C)(C)C [Acetylcholine] | 106
COc1cc(Oc2ccnc3cc(OC)c(OC)cc23)ccc1NC(=O)NC(C)c1nccs1 (stereo not given) | 68.5
CCOC(=O)c1ncn2c1CN(C)C(=O)c1cc(F)ccc1-2 [Flumazenil] | 104 ± 7.3
COC1C=COC2(C)Oc3c(C)c(O)c4c(O)c(cc(O)c4c3C2=O)NC(=O)C(C)=CC=CC(C)C(O)C(C)C(O)C(C)C(OC(C)=O)C1C (stereo not given) | 103
COc1c2c(nc3ccccc13)OC(C(C)(O)CO)C2 (stereo not given) [Dubinidine] | 102 ± 7.2
O=c1cc(-c2ccc(O)c(O)c2)oc2cc(O)c(C3OC(CO)C(O)C(O)C3O)c(O)c12 (stereo not given) [Homoorientin] | 101
CCCn1c(=O)c2[nH]c(-c3ccc(OCC(=O)NCCN)cc3)nc2n(CCC)c1=O [Xanthine amine congener] | 97.6
O=C1c2ccccc2-n2c1nc1ccccc1c2=O [Tryptanthrin] | 96.9
Cl.Cl.OCCN1CCN(CCCN2c3ccccc3Sc3ccc(C(F)(F)F)cc32)CC1 [Fluphenazine.2HCl] | 95.6
Cl.Cl.O=S(=O)(NCCNCC=Cc1ccc(Br)cc1)c1cccc2cnccc12 [H-89, Dihydrochloride] | 96.6
COc1ccc(-c2coc3cc(O)ccc3c2=O)cc1 [Formononetin] | 104
Nn1nnc2ccccc21 [1-Aminobenzotriazole] | 106
CC(=O)c1ccc(S(=O)(=O)NC(=O)NC2CCCCC2)cc1 [Acetohexamide] | 105
C[C@@H](Nc1ncnc2[nH]c(-c3ccc(O)cc3)cc12)c1ccccc1 | 66
CCCCCC(O)CCC1C(O)CC(=O)C1CCCCCCC(=O)O (stereo not given) [13,14-Dihydro-prostaglandin E1] | 97.1
CN(C)CCN(Cc1cccs1)c1ccccn1.Cl [Methapyrilene hydrochloride] | 112
Cn1c(=O)c(-c2c(Cl)cccc2Cl)cc2cnc(Nc3cccc(C(=O)O)c3)nc21 | 69.7
CC(C)(C)OC(=O)CN(Cc1ccc(Cl)cc1)Cc1ccc([N+](=O)[O-])s1 | 100
C[N+](C)(C)CCOC(N)=O.[Cl-] [Carbachol] | 105
